Most compounds without a hit are left out; they make up all but 2.8% or so of the library.
Pol iota inh: DNA polymerase iota (human) inhibition; Pol iota fluorescent replication assay, 10 min; Potency, µM (titrated, usually from 115 µM), actives largely listed as inhibitors; 390,000 tested, 1% active; AID 588590
Target sequence (Q9UNA4 whole entry, looked up): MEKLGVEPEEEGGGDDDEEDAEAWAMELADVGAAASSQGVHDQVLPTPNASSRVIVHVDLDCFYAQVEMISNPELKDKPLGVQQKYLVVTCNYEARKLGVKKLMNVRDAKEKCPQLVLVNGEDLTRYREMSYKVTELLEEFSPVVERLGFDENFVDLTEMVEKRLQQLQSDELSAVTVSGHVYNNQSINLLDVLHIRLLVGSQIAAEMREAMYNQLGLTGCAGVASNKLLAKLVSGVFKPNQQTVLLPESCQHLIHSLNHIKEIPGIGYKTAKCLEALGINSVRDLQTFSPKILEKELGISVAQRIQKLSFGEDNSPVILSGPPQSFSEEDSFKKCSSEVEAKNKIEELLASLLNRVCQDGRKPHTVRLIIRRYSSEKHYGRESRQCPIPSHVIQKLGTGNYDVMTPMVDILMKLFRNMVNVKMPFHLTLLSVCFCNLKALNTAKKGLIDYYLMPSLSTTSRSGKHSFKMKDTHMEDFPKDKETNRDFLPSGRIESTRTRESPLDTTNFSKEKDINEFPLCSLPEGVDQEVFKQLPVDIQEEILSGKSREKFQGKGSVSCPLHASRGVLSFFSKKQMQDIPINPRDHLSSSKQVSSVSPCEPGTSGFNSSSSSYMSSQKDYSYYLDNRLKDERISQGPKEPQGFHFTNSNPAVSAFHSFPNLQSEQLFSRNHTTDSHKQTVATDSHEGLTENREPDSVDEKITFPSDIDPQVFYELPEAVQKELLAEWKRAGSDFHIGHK
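Fluorescent replication assay read twice, at 0 min and 10 min after adding 50 nM (final) substrate. Enzyme (10 nM) and compounds were first incubated 15 min at room temperature; enzyme-free buffer wells were negative controls.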
WRN inhibitor: inhibitors of human WRN helicase. AID 651768. Potency, µM (highest dose often 114 µM), actives largely listed as inhibitors. 360,000 tested, 0.46% active. WRN helicase unwinding, fluorescent forked duplex, kinetic; further: nearly all actives have a fitted effect of over 55% in size
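Enzyme (20 nM final) and test compound sit together 15 min at room temperature before substrate addition. Substrate is a single-forked duplex oligonucleotide (100 nM) labelled with fluorophore and quencher, with 2 mM ATP; helicase unwinding raises red fluorescence, read kinetically.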
POLH inh: DNA polymerase eta (human) inhibition; Potency, µM (series often up to 114 µM), most hits filed as inhibitors; recombinant Pol eta, fluorescent DNA replication assay; 390,000 tested, 1.2% active; Q9Y253
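Pol eta (10 nM) was preincubated with compounds for 15 min at room temperature, after which fluorescent replication substrate (50 nM final) was added to start the reaction. Fluorescence was read kinetically at 0 and 10 min.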
Pol beta inh: DNA polymerase beta (human) inhibition; P06746; 340,000 tested, 1.3% active; Potency, µM (doses to about 114 µM), hits mostly inhibitors; Pol beta primer extension/strand displacement, fluorescence kinetic
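Pol beta (10 nM) and compounds were preincubated 15 min at room temperature, then 50 nM substrate (final) started primer extension/strand displacement. Reads were taken at 0 and 10 min; concentration-response data were fitted to a four-parameter Hill equation.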
Pol kappa inh: DNA polymerase kappa (human) inhibition; purified Pol kappa, fluorescent DNA synthesis assay, 10 min; Potency, µM (highest dose often 107 µM), usual class: inhibitors; 400,000 tested, 0.53% active; AID 588579
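10 nM Pol kappa preincubated 15 min at room temperature with compounds, then reaction started with substrate at 50 nM final. Fluorescence read kinetically at 0 and 10 min; buffer-only wells served as negative control.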
PI5P4K alpha inh: blocks human PI5P4K alpha kinase activity. P48426. PI5P4Kalpha enzyme, ADP-Glo luminescence, 60 min; stronger effect = lower value. max response, %. 330,000 tested, 1.2% active. AID 652105; active means max response of -50% or lower; inconclusive means between -30% and -50%; inactive means -30% or higher; further: value at the top dose of about 77 µM
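Luminescence from ADP-Glo served as readout of PI5P4Kalpha activity in a qHTS format. Reaction: enzyme, substrate, compound, ATP at 5 microM final, 60 min at RT.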
A number is an active result; – = inactive; ? = inconclusive; · = not tested or not shown; [ ] = dose if it differs, or a comment. Unless noted, the call rests on the fitted dose curve; in most records, active means well fitted curve in the direction sought with a large enough effect; inconclusive means small, poorly fitted or top-dose-only effect, or another doubt; inactive means no such curve, though single readings can be large; an effect the other way counts as inactive or inconclusive.

SMILES	Pol iota inh	WRN inhibitor	POLH inh	Pol beta inh	Pol kappa inh	PI5P4K alpha inh
COc1ccc(-n2c(SCC(=O)C(C)(C)C)nc3c(sc(=S)n3-c3ccccc3)c2=O)c(OC)c1	11µM	–	–	–	–	–
Cc1ccc(CNC(=O)CCc2nnc3ccc(N4CCC5(CC4)OCCO5)nn23)cc1	?	–[11.6 µM]	–	–	79µM	–
CCOCCCNc1nc2ccccc2n2c(CC)nnc12	?	·	–	–	–	·
CN(C)CCN(C(=O)/C=C/c1cccs1)c1nc2c(F)cc(F)cc2s1	?	–	–	40µM	–	–
Cc1cc(-c2csc(NC(=O)c3ccc(=O)n(C)n3)n2)c(C)n1CC1CCCO1 (stereo unspecified)	11µM	–	?	–	?	–
CCOC(=O)c1cccc(NC(=O)c2nn(-c3ccc(OC)cc3)c(=O)c3c2c2ccccc2n3C)c1	–	·	·	–	–	·
CCCCC(C)/C=C(C)/C=C(\C)C(=O)NC1=CC(O)(/C=C/C=C/C=C/C(=O)NC2=C(O)CCC2=O)C2OC2C1=O (stereo unspecified)	·	·	·	·	27µM	·
CCOc1ccccc1CNc1ncnc2c1nc1n2CCCC1	–	·	–	–	–	·
CCCCCNC(=O)c1ccc2c(=O)[nH]c3c(C(=O)NCC4CCCO4)sc(=S)n3c2c1 (stereo unspecified)	–	?	25µM	–	–	–
CCC(c1nnc(SCc2nc3ccccc3s2)n1Cc1ccccc1)N(C)C (stereo unspecified)	–	–	–	–	–	–
COC/C=C/C1=CC2=CC(=O)C(C)(OC(=O)c3cnc4ccccc4n3)C(=O)C2=CN1C1CC1 (stereo unspecified)	?	–	?	·	–	–
N=C1/C(=C\c2ccc(OC(=O)c3ccco3)cc2)C(=O)N=C2SC=NN12	–	?	–	–	–	?
OCC1OC(O)C(O)C(O)C1O (stereo unspecified)	·	·	·	·	–	·
COc1cc(/C=C2\C(=O)N(c3ccc(NC(C)=O)cc3)N=C2c2ccccc2)ccc1O	?	–	–	–	–	–
O=C(Nc1ccc2[nH]c(=S)sc2c1)c1ccccc1	–	?	–	–	–	-68
Cc1ccc(Nc2nnc(SCC(=O)c3ccc(O)cc3O)s2)cc1	?	–	–	?	–	-56
COc1cccc(Cn2cnc3c(cnn3C(C)(C)C)c2=O)c1	–	·	·	·	–	·
CC(=O)Oc1ccc2occ(/C=N/c3cc(=O)[nH]c(=S)[nH]3)c(=O)c2c1	?	–	?	–	–	-51.3
CCOC(=O)c1c(-c2ccco2)csc1NC(=O)CSc1nnc(N)s1	35µM	–	?	28µM	?	·
COc1ccc2c(c1)Cc1sc(NC(=O)c3ccc(Cl)cc3)nc1-2	22µM	·	–	–	?	·
O=c1c2ccccc2sn1-c1ccc(Cl)c(S(=O)(=O)N2CCOCC2)c1	79µM	·	·	·	–	·
CO[C@@]1(NC(=O)CSCC#N)C(=O)N2C(C(=O)O)=C(CSc3nnnn3C)CSC21 (stereo partly specified)	·	·	·	·	–	·
Cc1ccc2c(=O)c(C(=O)c3ccccc3)cn(CC(=O)Nc3ccc4c(c3)OCCO4)c2n1	?	·	?	?	–	·
COc1cc(-c2cnc3c(NC=O)cc(-c4cccc(C(=O)NCCN(C)C)c4)cn23)cc(OC)c1OC	·	20µM	·	·	·	–
CN(C)S(=O)(=O)c1cccc(NC(=S)NNC(=O)c2cc3ccccc3cc2O)c1	–	–	–	·	–	-60.4
SMILES	Pol iota inh	WRN inhibitor	POLH inh	Pol beta inh	Pol kappa inh	PI5P4K alpha inh
CC(=O)N1CCc2cc(S(=O)(=O)CCC(=O)NCc3ccc4c(c3)OCO4)ccc21	–	–	?	44.7µM	–	–
Nc1nc(SCC(=O)Nc2ccc(C(F)(F)F)cc2)[nH]c(=O)c1NC(=O)c1ccc(F)c(F)c1	–	–	–	–	–	–
Cc1ccc(S(=O)(=O)/N=C2\C=C(NS(=O)(=O)c3ccccc3)C(=O)c3ccccc32)c(C)c1	?	–	–	·	–	–
O=C(COC(=O)c1cc(-c2cccc3ccccc23)nc2ccccc12)NC1CCS(=O)(=O)C1 (stereo unspecified)	?	79µM	–	50µM	–	–
COc1ccccc1C(=O)Nc1ccc2c(c1)C(=O)NC2=O	–	–	–	56µM	–	–
COc1ccccc1-c1nnc2sc(COc3ccccc3)nn12	–	–	–	–	–	·
Cc1cccc(OCCCCn2nnc3sc4c(c3c2=O)CCC(C)C4)c1 (stereo unspecified)	?	·	·	14µM	–	·
COc1ccc(N(C(=O)c2ccccc2C)S(=O)(=O)c2ccc3c(c2)n(C)c(=O)n3C)cc1	–	·	–	–	–	·
CCOc1ccc(C(c2c(O)cc(C)n(CCOC)c2=O)N2CCN(c3ccc(F)cc3)CC2)cc1 (stereo unspecified)	–	·	–	–	–	·
Cc1nnc(N2CCN(c3ccccc3)CC2)[nH]c1=O	–	?	–	–	–	-55
N#Cc1c(N)nc2c3c(sc(=N)c2c1N)NC(=O)CC3c1ccccc1 (stereo unspecified)	–	–[11.6 µM]	?	–	–	-87.3
CCCn1cc(S(=O)(=O)CC(=O)Nc2ccc(OCC)cc2)c2ccccc21	–	–	–	89.1µM	–	–
CCCCC1=CC2=CC(=O)C(C)(OC(=O)CC)C(=O)C2=CN1C(CO)CO (stereo unspecified)	?	–	–	–	–	–
O=C1/C(=C\c2ccc(Br)o2)SC(=Nc2ccccc2)N1c1ccccc1	?	–	–	0.4µM	?	·
COc1ccccc1CNC(=O)C(Cc1ccccc1)NS(=O)(=O)c1ccc2c(c1)CCN2C(C)=O (stereo unspecified)	–	·	–	–	–	·
CO[C@H]1C[C@@H]2CC[C@@H](C)[C@@](O)(O2)C(=O)C(=O)N2CCCC[C@H]2C(=O)O[C@H]([C@H](C)C[C@@H]2CC[C@@H](OCCO)[C@H](OC)C2)CC(=O)[C@H](C)/C=C(\C)[C@@H](O)[C@@H](OC)C(=O)[C@H](C)C[C@H](C)/C=C/C=C/C=C/1C	·	·	·	·	–[19.4 µM]	·
C#CCOCCOCCOCCNc1nc(N2CCN(C(=O)Cn3cc(CCCCN)nn3)CC2)nc(N2CCN(C(=O)Cn3cc(CCCCN)nn3)CC2)n1	?	–	–	40µM	?	–
COc1ccc(/C=N/Nc2snc(SC)c2C#N)cc1OC	?	–	–	?	–	–
CCOC(=O)c1nc2sc3c(c2c(=O)[nH]1)CCCC3	–	–	–	–	–	–
COc1ccc(-n2c(Cc3cccn3C)nnc2SCC(=O)NCc2ccc(F)cc2)cc1	–	–	–	–	–	–
C/C(CC(=O)Nc1ccc2ccccc2c1)=N\NC(=O)c1ccc(O)c(O)c1	?	–[11.6 µM]	?	3.5µM	79µM	–
Cc1cc(/C=C(/C#N)C(=O)Nc2ccccc2)c(C)n1-c1cccnc1	–	–	–	–	–	–
O=C(Cn1sc2ccccc2c1=O)Nc1ccc(F)cc1	·	–	–	·	·	-91
O=S(=O)(c1ccc(-c2csc(=Nc3ccc(F)cc3)n2CCCCCCO)cc1)N1CCCC1	?	·	–	–	–	·
CCOc1ccc(C2C(=O)N(C3CCCCC3)CC(=O)N2CCc2ccccc2)cc1OC (stereo unspecified)	?	·	–	–	–	·
CC1=Nc2ccccc2/C1=C/c1sc(=N)n(-c2nccs2)c1O	–	?	–	–	–	-70
